From PubChem BioAssay
Several values for one entry are separate records, joined by “and”; a condition that tells them apart may be missing. Identical values can stand only once. Records with an inconclusive call do not appear. For some assays here: Results with a measured potency or affinity are listed apart. Activity calls are given as the source filed them.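 Rule for the calls, unless noted: active = compounds whose cell count with miR-34 switched on is under 0.7 times the count with it off; inactive = the rest.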

How the values were obtained:
[1] = polyglutamine-triggered caspase-3 activation inhibitors, cell-based (AID 1583); details: polyglutamine-induced caspase-3 activation, cell assay; stronger effect = higher value;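 tested at 10 µM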
[2] = suppressors of polyQ aggregation in yeast, 75Q-TubU reporter (AID 1593); details: Yeast 75Q polyglutamine aggregation reporter
[3] = rescue of polyQ-huntingtin neuronal dysfunction in worms, whole organism, C. elegans mechanosensory neurons, N-terminal huntingtin (AID 1599); details: touch response, stronger effect = higher value
[4] = inhibitors of mitochondrial cytochrome c release, biochemical, purified mitochondria (AID 1603); details: stronger effect = lower value;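 note: mouse liver mitochondria challenged with calcium chloride; signal normalized to the plate average as 100%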
[5] = inhibitors of polyQ protein aggregation (AID 1604); details: polyglutamine-induced protein aggregation inhibition assay; stronger effect = higher value; tested at 2.5 µM
[6] = enhancers of glutamate uptake in motor neurons, MN-1 cell line (AID 1612); details: MN-1 motor neuron cells, stronger effect = higher value;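 note: tested at 1 µM final; 0% = mean of DMSO vehicle wells on each plate; positive means more glutamate uptake than control and negative means less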
[7] = reducers of polyQ inclusions in PC12 cells, cell-based, NGF-treated PC12, GFPQ80 (AID 1614); details: PC12 NGF-treated GFP-polyQ80 inclusion reduction;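 note: lower means fewer inclusions and 0 means no inclusions at all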
[8] = suppressors of polyglutamine aggregation in yeast, 75Q-TubH (AID 1616); details: S. cerevisiae 75Q-TubH polyglutamine aggregation suppression; stronger effect = higher value
[9] = liver-stage malaria parasite growth inhibition, primary screen, cell-based, HepG2, luciferase luminescence, HepG2 viability (AID 624349; in the data active = parasite load remaining mostly below about 12%, no sharp cut-off; inactive = mostly above about 10%;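 note: 100% = mean of DMSO negative control wells on the same plate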); details: P. berghei liver stage in HepG2, luciferase luminescence, concentration not given here; parasite load remaining: stronger effect = lower value; viability: measured here: HepG2 viability without parasites
[10] = biological target: 6-phosphogluconate dehydrogenase, decarboxylating (Homo sapiens) (UniProt P52209); assay: 6PGD enzyme inhibitors, primary screen, biochemical, human, recombinant enzyme, NADPH absorbance (AID 1159550;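 active = at least 20% inhibition of 6-phosphogluconate dehydrogenase activity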); details: recombinant 6PGD, NADPH absorbance 341 nm; at 10 µM; stronger effect = higher value
Chain of 6-phosphogluconate dehydrogenase, decarboxylating (Homo sapiens) (P52209 whole entry, looked up): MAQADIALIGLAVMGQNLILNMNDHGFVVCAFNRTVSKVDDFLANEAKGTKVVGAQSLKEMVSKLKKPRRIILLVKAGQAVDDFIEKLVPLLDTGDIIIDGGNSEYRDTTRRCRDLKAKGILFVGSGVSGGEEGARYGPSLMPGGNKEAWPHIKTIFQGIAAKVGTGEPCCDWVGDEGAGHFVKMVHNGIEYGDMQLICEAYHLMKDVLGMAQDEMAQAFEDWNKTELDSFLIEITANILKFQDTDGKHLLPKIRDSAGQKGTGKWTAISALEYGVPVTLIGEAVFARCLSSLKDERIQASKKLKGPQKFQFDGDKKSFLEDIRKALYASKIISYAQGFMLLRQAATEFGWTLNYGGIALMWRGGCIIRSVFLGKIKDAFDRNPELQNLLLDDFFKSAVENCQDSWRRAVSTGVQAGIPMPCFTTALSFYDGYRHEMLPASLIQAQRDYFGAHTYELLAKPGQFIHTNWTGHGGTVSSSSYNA

[11] = differential killing of epithelial or mesenchymal cells, primary screen, imaging, PC-3E GFP, TEM4-18 mCherry, co-culture (AID 1345086;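 active = compounds killing one labelled cell type while sparing the other, by normalised counts and ratio limits, not self-fluorescent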;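 for all read-outs here: cells exposed to compound for 72 h before imaging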;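 for red/green cell ratio (normalised): normalised mesenchymal count divided by normalised epithelial count so high means epithelial killing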); details: imaging cell counts, at 1 µM; for red/green cell ratio (normalised): actives lie on both sides, counts scaled to control wells, 1 = unselective
[12] = sensitizers of A549 cells to miR-34 induction, primary screen, imaging, A549 dox-inducible miR-34, nuclei and caspase counts (AID 1347080); details: A549 miR-34 inducible, Hoechst nuclei count, 48 h
[13] = survival rescue of mitochondrial mutant cells in low glucose, primary screen, MELAS cybrids, Rieske KO mouse fibroblasts, CellTiter-Glo (AID 1508586;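 active = mean z-score across replicates of 1.96 or higher in either the MELAS or the Rieske mutant cell line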;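 note: z relative to plate mean and SD of compound and empty wells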)
[14] = biological target: NAD(+) hydrolase SARM1 (Homo sapiens) (UniProt Q6SZW1); assay: SARM1 TIR NADase inhibitors, cell lysate, NAD-Glo luminescence (AID 1508614;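 active = compound whose remaining NAD level is above about 45 nM, limit read from the data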;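 note: higher remaining NAD means stronger inhibition of SARM1 NADase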); details: SAM-TIR HEK293T lysate NADase, at 1 µM, stronger effect = higher value
Chain of NAD(+) hydrolase SARM1 (Homo sapiens) (Q6SZW1 whole entry, looked up, the tested form may be a part): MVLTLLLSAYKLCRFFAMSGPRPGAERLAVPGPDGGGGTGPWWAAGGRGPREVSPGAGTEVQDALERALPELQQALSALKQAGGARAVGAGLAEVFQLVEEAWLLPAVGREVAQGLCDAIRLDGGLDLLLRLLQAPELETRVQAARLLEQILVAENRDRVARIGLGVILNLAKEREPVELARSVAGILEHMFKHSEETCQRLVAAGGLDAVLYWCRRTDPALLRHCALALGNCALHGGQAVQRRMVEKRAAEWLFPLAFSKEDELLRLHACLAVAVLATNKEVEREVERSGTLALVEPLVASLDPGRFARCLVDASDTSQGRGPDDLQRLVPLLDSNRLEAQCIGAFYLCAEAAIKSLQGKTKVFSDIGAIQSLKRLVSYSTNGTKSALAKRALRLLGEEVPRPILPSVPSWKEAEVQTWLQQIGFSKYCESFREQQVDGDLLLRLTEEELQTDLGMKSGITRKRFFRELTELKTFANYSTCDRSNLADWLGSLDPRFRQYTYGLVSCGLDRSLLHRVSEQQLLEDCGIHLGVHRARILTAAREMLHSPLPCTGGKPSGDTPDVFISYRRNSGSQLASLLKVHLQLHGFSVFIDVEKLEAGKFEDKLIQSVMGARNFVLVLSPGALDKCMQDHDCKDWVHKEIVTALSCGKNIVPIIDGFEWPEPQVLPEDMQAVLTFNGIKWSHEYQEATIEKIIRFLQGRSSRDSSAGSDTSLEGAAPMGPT

[15] = biological target: Mitogen-activated protein kinase 7 (Homo sapiens) (UniProt Q13164); assay: ERK5 transactivation activators in reporter cells, primary screen, cell-based, HTS (AID 1508626;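 active = luciferase signal above three times the same-plate solvent-only control wells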;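 note: luciferase driven by Gal4-ERK5 fusion binding five Gal4 sites before minimal TATA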); details: HeLa Gal4-ERK5 transactivation, 18 h, at 5 µM, stronger effect = higher value
Chain of Mitogen-activated protein kinase 7 (Homo sapiens) (Q13164 whole entry, looked up, the tested form may be a part): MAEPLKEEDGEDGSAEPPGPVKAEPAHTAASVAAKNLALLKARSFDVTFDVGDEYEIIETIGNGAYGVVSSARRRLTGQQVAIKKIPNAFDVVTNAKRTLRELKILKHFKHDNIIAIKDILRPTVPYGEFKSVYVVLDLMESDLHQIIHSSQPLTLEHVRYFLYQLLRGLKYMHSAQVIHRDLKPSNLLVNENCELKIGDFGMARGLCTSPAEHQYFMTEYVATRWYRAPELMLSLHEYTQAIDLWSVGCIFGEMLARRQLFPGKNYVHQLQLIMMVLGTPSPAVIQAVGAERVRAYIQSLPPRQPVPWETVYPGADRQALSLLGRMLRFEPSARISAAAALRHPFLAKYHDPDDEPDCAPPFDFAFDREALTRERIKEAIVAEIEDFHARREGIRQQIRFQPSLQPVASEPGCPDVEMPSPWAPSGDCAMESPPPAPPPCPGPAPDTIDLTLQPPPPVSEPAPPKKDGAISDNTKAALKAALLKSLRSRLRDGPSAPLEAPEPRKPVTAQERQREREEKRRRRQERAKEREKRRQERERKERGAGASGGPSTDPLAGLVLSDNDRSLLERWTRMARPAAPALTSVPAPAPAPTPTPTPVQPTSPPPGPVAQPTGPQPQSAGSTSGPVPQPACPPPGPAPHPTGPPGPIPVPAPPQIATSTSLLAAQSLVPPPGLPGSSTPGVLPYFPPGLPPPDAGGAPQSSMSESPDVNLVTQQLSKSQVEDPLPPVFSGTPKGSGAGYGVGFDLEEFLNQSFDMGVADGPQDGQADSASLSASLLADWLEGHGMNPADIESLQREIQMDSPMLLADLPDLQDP

[16] = viability rescue of complex I mutant cybrids, primary screen, cell-based, galactose medium, ATP luminescence (AID 1645843;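 active = z-score of at least 1.8 in each of two replicates, scored against plate mean and spread of sample wells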;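 note: positive z means more ATP and so rescue of galactose-driven cybrid death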); details: complex I mutant cybrid cells, 72 h, stronger effect = higher value
[17] = growth inhibition of DIPG glioma cells, dose response, cell-based, SU-DIPG-XIII, MIPE4.0, CellTiter-Glo, qHTS (AID 1347061; cut-off not given, nearly all actives have AC50 up to about 37 µM;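 note: cells exposed to compound for 48 hours before readout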); details: SU-DIPG-XIII viability, CellTiter-Glo ATP luminescence
[18] = growth inhibition of DIPG glioma cells, dose response, cell-based, JHH-DIPG-1, MIPE4.0, CellTiter-Glo, qHTS (AID 1347062; cut-off not given, nearly all actives have AC50 up to about 27 µM); details: JHH-DIPG-1 viability, CellTiter-Glo ATP luminescence
[19] = measured here: epithelial PC-3E GFP cell survival
[20] = measured here: mesenchymal TEM4-18 mCherry cell survival
[21] = stronger effect = lower value, cell number ratio, induced over uninduced
[22] = measured here: relative caspase fold change +Dox/-Dox
[23] = measured here: total cells with miR-34 induction, stronger effect = lower value
[24] = measured here: total cells without miR-34 induction
[25] = MELAS cybrid survival, CellTiter-Glo 48 h, stronger effect = higher value
[26] = Rieske KO mouse fibroblast survival, CellTiter-Glo 72 h

C[N+](C)(C)CCO
inhibition [1]: 2.29% | score [2]: 1.21 | rescue above control [3]: 0.45 | cytochrome c release ratio [4]: 1.11 | inhibition of aggregation [5]: 51.5% | glutamate uptake change [6]: 11.9% | inclusion score [7]: 2 | aggregation suppression score [8]: 1.39 | parasite load remaining [9]: 151% (inactive) and 49.7% (inactive) | viability [9]: 89.2% and 117% | inhibition [10]: 2.82% (inactive) | red/green cell ratio (normalised) [11]: 1.11 (inactive) | normalised cell number [11, 19]: 1.16 | normalised cell number [11, 20]: 1.3 | fold change [12, 21]: 1.01 (inactive) and 0.882 (inactive) and 0.829 (inactive) | fold change [12, 22]: 2.28 and 1.39 and 4.39 | cell count [12, 23]: 9630 and 8510 and 11000 | cell count [12, 24]: 9520 and 9640 and 13300 | z-score [13, 25]: -0.228 (inactive) | z-score [13, 26]: -0.171 | remaining NAD [14]: 10 nM (inactive) | luciferase signal [15]: 200 AU (inactive) | z-score [16]: 0.51 (inactive)

CC(=O)[C@@]1(O)CCC2C3CCC4=CC(=O)CC[C@]4(C)C3CC[C@@]21C (some centres undefined)
inhibition [10]: 7.07% (inactive) | red/green cell ratio (normalised) [11]: 0.98 (inactive) | normalised cell number [11, 19]: 0.94 | normalised cell number [11, 20]: 0.92 | fold change [12, 21]: 0.883 (inactive) | fold change [12, 22]: 0.857 | cell count [12, 23]: 7810 | cell count [12, 24]: 8840

CC1=C(/C=C/C(C)=C/C=C/C(C)=C/C=C/C=C(C)/C=C/C=C(C)/C=C/C2=C(C)CCCC2(C)C)C(C)(C)CCC1
inhibition [1]: -13.5% | score [2]: 1.3 | rescue above control [3]: -6.44 | cytochrome c release ratio [4]: 0.86 | inhibition of aggregation [5]: 42.6% | glutamate uptake change [6]: -16.2% | inclusion score [7]: 2.5 | aggregation suppression score [8]: 0.881 | parasite load remaining [9]: 58% (inactive) | viability [9]: 103% | inhibition [10]: 2.51% (inactive) | red/green cell ratio (normalised) [11]: 0.84 (inactive) | normalised cell number [11, 19]: 1.16 | normalised cell number [11, 20]: 0.98 | outcome [17]: inactive | outcome [18]: inactive | fold change [12, 21]: 0.908 (inactive) | fold change [12, 22]: 1.03 | cell count [12, 23]: 11100 | cell count [12, 24]: 12200 | remaining NAD [14]: 10 nM (inactive) | luciferase signal [15]: 36 AU (inactive)

COc1ccc2cc1Oc1ccc(cc1)C[C@H]1c3cc(c(OC)cc3CCN1C)Oc1c(OC)c(OC)cc3c1[C@H](C2)N(C)CC3
parasite load remaining [9]: 84.6% (inactive) | viability [9]: 98.6% | inhibition [10]: 19.5% (inactive) | red/green cell ratio (normalised) [11]: 0.86 (inactive) | normalised cell number [11, 19]: 1.08 | normalised cell number [11, 20]: 0.93 | fold change [12, 21]: 0.882 (inactive) and 1.13 (inactive) | fold change [12, 22]: 1.24 and 1.19 | cell count [12, 23]: 7200 and 3450 | cell count [12, 24]: 8160 and 3060 | luciferase signal [15]: 68 AU (inactive)

CN1C2CCC1CC(OC(=O)C(CO)c1ccccc1)C2 (centres undefined)
inhibition [1]: -7.62% | score [2]: 1.48 | rescue above control [3]: -4.85 | cytochrome c release ratio [4]: 1.14 | inhibition of aggregation [5]: 83.1% | glutamate uptake change [6]: 7.04% | inclusion score [7]: 2 | aggregation suppression score [8]: 1.57 | inhibition [10]: -2.64% (inactive) | red/green cell ratio (normalised) [11]: 1.05 (inactive) | normalised cell number [11, 19]: 0.95 | normalised cell number [11, 20]: 1 | outcome [17]: inactive | outcome [18]: inactive | z-score [13, 25]: -0.14 (inactive) | z-score [13, 26]: -0.261 | z-score [16]: 0.025 (inactive) and 0.13 (inactive)

c1ccc2c(Cc3c[nH]c4ccccc34)c[nH]c2c1
inhibition [10]: 2.37% (inactive) | red/green cell ratio (normalised) [11]: 0.91 (inactive) | normalised cell number [11, 19]: 1.11 | normalised cell number [11, 20]: 1.01 | fold change [12, 21]: 0.926 (inactive) | fold change [12, 22]: 0.966 | cell count [12, 23]: 4780 | cell count [12, 24]: 5160
